Experimental findings from PubChem BioAssay (Tox21) are described below.

Each structure is given as a SMILES string. Unmarked numbers belong to inactive results. Calls follow the shape of the full dose curve.
% is scaled to controls: 0 for no effect and ±100 for the full control effect.

Chain of Estrogen receptor (Homo sapiens) (P03372 whole entry, looked up): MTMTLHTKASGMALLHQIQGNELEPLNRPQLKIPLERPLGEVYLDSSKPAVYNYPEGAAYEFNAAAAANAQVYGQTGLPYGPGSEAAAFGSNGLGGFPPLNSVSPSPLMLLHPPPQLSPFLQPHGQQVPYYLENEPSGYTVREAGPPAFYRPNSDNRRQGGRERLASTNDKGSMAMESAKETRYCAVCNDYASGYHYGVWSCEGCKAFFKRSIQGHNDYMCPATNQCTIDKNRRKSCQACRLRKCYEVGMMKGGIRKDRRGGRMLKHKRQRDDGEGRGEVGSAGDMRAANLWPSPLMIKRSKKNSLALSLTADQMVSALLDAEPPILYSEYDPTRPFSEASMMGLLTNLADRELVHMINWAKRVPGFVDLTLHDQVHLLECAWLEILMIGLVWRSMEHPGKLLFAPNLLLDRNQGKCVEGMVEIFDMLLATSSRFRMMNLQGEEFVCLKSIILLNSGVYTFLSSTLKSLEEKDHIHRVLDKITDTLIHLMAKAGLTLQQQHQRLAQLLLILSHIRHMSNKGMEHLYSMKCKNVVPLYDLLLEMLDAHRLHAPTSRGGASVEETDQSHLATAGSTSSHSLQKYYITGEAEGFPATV

For this assay, the target named is Estrogen receptor (Homo sapiens) (UniProt P03372). The assay can be described thus: qHTS assay to identify small molecule agonists of the estrogen receptor alpha (ER-alpha) signaling pathway in the presence of an antagonist (AID 1259383). Also: top concentration of the series differs between compounds; nearly all actives have a fitted effect of over 15% in size. The conditions noted are these: VM7Luc4E2 cells, ERE-luciferase, +ICI-182,780, 22 h; series mostly up to 92.4 µM; activation: at the top concentration. An excerpt:
National Center for Advancing Translational Sciences [NCATS] NIH Chemical Genomics Center [NCGC] U.S. Environmental Protection Agency [EPA] National Institutes of Environmental Health Sciences [NIEHS] National Toxicology Program [NTP] Assay overview: Estrogen receptor (ER), a member of nuclear hormone receptor plays an important role in development, metabolic homeostasis and reproduction. Two subtypes of ER, ER-alpha and ER-beta, have similar expression patterns with some uniqueness in both types. Endocrine disrupting chemicals (EDCs) and their interactions with steroid hormone receptors like ER causes disruption of normal endocrine function. Therefore, it is important to understand the effect of environmental chemicals in ER signaling pathway. For identifying ER agonists, VM7Luc4E2 cell line has been used in the current assay. VM7Luc4E2 cell line (provided by Denison MS, University of California) endogenously expresses full-length ER-alpha and is stably transfected with a plasmid containing four estrogen responsive elements (ERE) upstream of a luciferase reporter gene. This current screening for measuring luciferase reporter gene activity using VM7Luc4E2 cells against Tox21 10K library collection is a confirmation study on agonist mode screening in presence of ER-antagonist (ICI-182,780) at 10.0nM final concentration.
Assay Protocol Summary: VM7Luc4E2 cells were cultured in phenol red free assay medium containing 10% charcoal stripped FBS for 5 days prior to the assay. The cells were dispensed at 4,000 cells in 4uL of assay medium per well into white wall/solid-bottom 1536-well plates (Corning Life Sciences, Corning, NY) using a Multidrop Combi (Thermo Fisher Scientific Inc., Waltham, MA) dispenser. After the assay plates were incubated at 37C and 5% CO2 for 24hr, 1uL of 10.0nM (final concentration) ICI-182,780 or assay buffer was added using two separate tips of Flying Reagent Dispenser (FRD, Aurora Discovery, San Diego, CA). Then 23nL of compounds dissolved in DMSO at 15 concentrations and positive controls or DMSO only was transferred to the assay plates by a Pintool station (Wako, San Diego, CA). The assay plates were incubated at 37C and 5% CO2 for 22hr. For luciferase read, 4uL/well ONE-Glo reagent (Promega Corporation, Madison, WI) was added to each well using FRD and after 30min incubation at room temperature, luminescence signal was measured on ViewLux plate reader (PerkinElmer, Shelton, CT).
On the technique in general: qHTS replaces the single test concentration by a dilution series.
For `Cn1cc(S(C)=O)c(=O)c2ccc(F)cc21` (stereo not given), the “activation” value was -0.941% [at 42.5 µM].
To `C=CCS(=O)(=O)O` belongs -0.116%; to `Cc1c(O)cccc1O`, 1.11%; to `CCN(CC)CCNC(=O)c1cc(S(C)(=O)=O)ccc1OC`, -0.938% [at 42.5 µM].
To `CC(C)OC(=O)c1ccccc1` belongs -0.63%; to `COc1c(N2C[C@@H]3CCCN[C@@H]3C2)c(F)cc2c(=O)c(C(=O)O)cn(C3CC3)c12`, -0.149% [at 42.5 µM]; to `CCCCCSCCCCC`, 1.95%.
With `NCCCNCCSP(=O)(O)O`, the activation is -0.349% [at 8.39 µM].
Regarding `C[C@@H]1CCN(C(=O)[C@H](CCCN=C(N)N)NS(=O)(=O)c2cccc3c2NC[C@H](C)C3)[C@@H](C(=O)O)C1`, the “activation” value was 0.387% [at 42.5 µM].
As for `Nc1cc(=O)[nH]c(N)n1`, the figure is -2.56% [at 42.5 µM]; as for `CC(C)(CC(=O)O)C(=O)O`, 0.478%.
Turning to `NC(=O)c1ccc(N)cc1`, the “activation” value was 0.325%.
For the molecule `N#Cc1ccc(C2CCCc3cncn32)cc1` (stereo not given), the “activation” value is 0.328% [at 42.5 µM].
To `CC/C=C\CCOC(C)=O` belongs 1.75%; to `CC(=O)OCC(=O)[C@@]1(O)CC[C@H]2[C@@H]3CCC4=CC(=O)CC[C@]4(C)[C@H]3C(=O)C[C@@]21C`, 0.403% [at 42.5 µM]; to `CCS(=O)(=O)c1ccc(OC)c(C(=O)OC)c1`, -0.0763% [at 42.5 µM].
With `C[C@H](NC(CCc1ccccc1)C(=O)O)C(=O)N1CCC[C@H]1C(=O)O` (stereo not given in full), the “activation” value was -1.27% [at 42.5 µM].
On to `CCOC(=O)c1ccc(C)cc1`, for which the “activation” value was -0.672%.
To `Nc1c2c(nc3ccccc13)CCCC2O` (stereo not given) belongs 0.964% [at 42.5 µM].
On to `CC(=O)CC(C)(C)C1CCCCC1`, for which the “activation” value was 0.706%.
As for `CCN(CC)CCOCCOC(=O)C1(c2ccccc2)CCCC1`, the figure is -1.72% [at 42.5 µM]; as for `Cc1cnc(NS(=O)(=O)c2ccc(N)cc2)nc1`, -1.09% [at 42.5 µM]; as for `O=C(O)c1ccccc1OP(=O)(O)O`, -0.776% [at 42.5 µM].
`O=C(c1ccccc1)C1CCCCC1`: the “activation” value is 0.802%.
Turning to `CS(=O)(=O)O`, the “activation” value was -0.0048%.
`CCCCC(CC)COC(=O)c1ccccc1O` (stereo not given): the “activation” value was 0.121% [at 42.5 µM].
For the molecule `O=C1NC(=O)[C@@]2(CCOc3ccc(F)cc32)N1`, the “activation” value was -0.256% [at 42.5 µM].
Regarding `C=C(C)CS(=O)(=O)O`, the “activation” value is 0.314%.
As for `ClC(Cl)(Br)Br`, the figure is 0.256%; as for `CC(C)NC(=O)NC(C)C`, 0.358%; as for `COc1ccc2c(c1)CCCC2=O`, 0.594% [at 42.5 µM].
To `FC1(F)C(F)(F)C(F)(F)C2(F)C(F)(F)C(F)(F)C(F)(F)C(F)(F)C2(F)C1(F)F` (stereo not given) belongs -0.0175% [at 42.5 µM]; to `COc1ccccc1OCC(O)CN1CCN(CC(=O)Nc2c(C)cccc2C)CC1` (stereo not given), -0.461% [at 42.5 µM].
To `CCCCC/C=C\CCC=O` belongs 0.789%; to `CCOC(=O)Nc1ccc(NCc2ccc(F)cc2)nc1N`, 1.35% [at 42.5 µM]; to `NC(CSCC(=O)O)C(=O)O` (stereo not given), -0.411% [at 42.5 µM].
Take `CCC(=O)OC(C)c1ccccc1` (stereo not given): the “activation” value was 0.146%.
To `Cc1cc2c(cc1S(N)(=O)=O)S(=O)(=O)CCC2` belongs 0.69% [at 42.5 µM]; to `CCOC(=O)[C@H](CCc1ccccc1)N[C@@H](C)C(=O)N1[C@H](C(=O)O)C[C@@H]2CCC[C@@H]21`, -0.921% [at 42.5 µM].
On to `Nc1nc2c(ncn2COC(CO)CO)c(=O)[nH]1`, for which the “activation” value was -0.506% [at 42.5 µM].
